The list is not random: actives were taken first. Their share in the collection is about 4.6%.
NALP3 yeast inh: blocks the NALP3 inflammasome reconstituted in yeast | Yeast reconstituted NLRP3/ASC/caspase-1, beta-gal luminescence, 24 h | inhibition, % at 10 µM | hit rate 0.39% among 330,000;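 active = inhibition of 50% or more; inactive = inhibition below 50%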;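 also: plate controls were induced DMSO wells for no effect and uninduced yeast grown without galactose for full effect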
tim23-1 inh: growth inhibitors of tim23-1 mutant yeast. S. cerevisiae tim23-1 growth, BacTiter-Glo luminescence, 24 h. hit rate 1.3% among 330,000. inhibition, % at 20 µM;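 active = growth inhibition of the mutant yeast at or above 50%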;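 also: temperature-sensitive mutant grown at 25 °C; plate controls were DMSO-treated mutant yeast for no effect and medium wells lacking yeast for full effect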
tim10-1 inh: inhibits growth of tim10-1 mutant yeast | S. cerevisiae tim10-1 ts strain growth, BacTiter-Glo, 24 h | inhibition, % at 20 µM | hit rate 2.2% among 330,000;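 active = inhibition of at least 40%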;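 also: mutant grown at 25 °C; 0% = DMSO wells with yeast and 100% = wells holding no yeast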
PfHsp90 set2: inhibits growth of yeast expressing Plasmodium falciparum Hsp90; AID 504621; inhibition, % at 9.4 µM; S. cerevisiae expressing PfHsp90, BacTiter-Glo ATP, 48 h; yeast lacking PDR1 and PDR3 efflux regulators; hit rate 0.32% among 310,000;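 active = every replicate shows inhibition above about 80%, whatever the replicate mean, limit read from the data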;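 also: 0% = DMSO neutral controls and 100% = 20 µM radicicol positive controls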
SKKanGAS inh: blocks kanamycin growth of S. pyogenes SKKanGAS strain; BacTiter-Glo, 6 h; inhibition, % at 7.5 µM; hit rate 1.3% among 300,000; AID 1662;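 active = mean replicate score, as percent of positive control median, at least 50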;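 also: strain carries kanamycin resistance gene driven by streptokinase promoter and grows in 40 µg/ml kanamycin; loss of luminescence reflects streptokinase promoter inhibition or plain growth inhibition; 0% = median of DMSO wells and 100% = positive control at its reference dose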
TIM10 inh: TIM10 yeast growth inhibition; AID 463195; S. cerevisiae TIM10 strain growth, BacTiter-Glo luminescence, 24 h; inhibition, % at 10 µM; hit rate 1.4% among 330,000;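 active = inhibition of 40% or more at the single tested concentration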;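 also: wild-type TIM10 isogenic control strain grown at permissive 25 °C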
tim10-1 confirm: tim10-1 yeast growth inhibition, confirmed. inhibition, % at 20 µM. hit rate 56% among 7,400. AID 463213. S. cerevisiae tim10-1 ts strain growth, BacTiter-Glo, 24 h. shares compounds with tim10-1 inh;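 active = inhibition of yeast growth at or above a set limit in either of two repeat tests at 20 µM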;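 also: tim10-1 mutant grown at permissive 25 °C to find synthetic lethal compounds; 0% = DMSO yeast wells and 100% = medium wells without yeast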
tim10 confirm: TIM10 yeast growth inhibition, confirmed. AID 463215. inhibition, % at 10 µM. hit rate 63% among 4,600. shares compounds with TIM10 inh. S. cerevisiae tim10 strain growth, BacTiter-Glo luminescence, 24 h;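 active = inhibition of yeast growth at or above a set limit in either of two replicates at 10 µM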;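 also: this counterscreen used the strain with wild-type TIM10; 0% = yeast with DMSO and 100% = medium wells lacking yeast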
tim23-1 conf: confirmation of tim23-1 mutant yeast growth inhibitors; hit rate 83% among 4,400; inhibition, % at 20 µM; AID 463218; S. cerevisiae tim23-1 growth, BacTiter-Glo luminescence, 24 h; shares compounds with tim23-1 inh;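 active = inhibition above about 39% in either of two replicate wells at 20 µM, limit read from the data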;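 also: temperature-sensitive tim23-1 mutant grown at 25 °C; 0% = DMSO wells with yeast and 100% = medium wells without yeast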
Starred values were filed as active, the others as inactive; u = inconclusive; x = no result shown.

SMILES	NALP3 yeast inh	tim23-1 inh	tim10-1 inh	PfHsp90 set2	SKKanGAS inh	TIM10 inh	tim10-1 confirm	tim10 confirm	tim23-1 conf
CCN1CCN(c2ccccc2NC(=O)c2ccc(-n3cccn3)cc2)CC1	19	-4	-22	-13	x	-4	x	x	x
O=S(=O)(c1cccs1)N1CCN(c2ccnc3cc(Cl)ccc23)CC1	19	51*	45*	15	2	23	35*	x	44*
COc1cc(OC)c2c(=O)cc(-c3ccccc3)oc2c1	33	9	10	3	-4	-17	x	x	x
Cc1ccccc1/C=C1\C(=O)Nc2ccc(F)cc21	33	53*	44*	-27	-1	26	38*	x	61*
Cc1nn(-c2ccccc2)c(C)c1C(=O)OCC(=O)NC12CC3CC(CC(C3)C1)C2	-4	62*	43*	-3	8	54*	49*	34*	54*
CCc1nnc(NC(=O)C2Cc3ccccc3CN2S(=O)(=O)CC)s1 (stereo not drawn)	2	4	15	-34	-3	-30	x	x	x
Cc1ccc(C)c(NC(=O)c2ccc(S(=O)(=O)N(C)CC3CCCO3)cc2)c1 (stereo not drawn)	25	25	15	13	u	10	x	x	x
CCOc1ccc(/C=N/NC(=O)c2[nH]ncc2Br)c(O)c1	31	78*	52*	6	-8	59*	30*	37*	78*
C/C(=N\NC(=S)NC1CCCCC1)c1cccs1	46	53*	41*	-62	-5	58*	24	36*	49*
Cc1c(/C=N/NC(=O)CNc2ccccc2)c2ccccn2c1C(=O)c1ccccc1	13	29	40*	5	25	11	19	x	x
C[C@]12CC[C@H](OC(=O)CCC(=O)O)CC1=CCC1C2CC[C@@]2(C)C1CC[C@@H]2N (stereo partly drawn)	8	4	12	x	x	-1	x	x	x
O=C(CSc1ccc2ccccc2n1)N/N=C/c1ccc(O)cc1	12	20	1	17	10	7	x	x	x
Cc1ccccc1N1CCN(S(=O)(=O)c2ccc3oc(=O)ccc3c2)CC1	16	68*	79*	-59	-8	42*	65*	54*	57*
c1cc2c(cc1-c1csc(NNC3=NCCCCC3)n1)OCCO2	13	39	31	x	11	18	x	x	x
Nc1ccc(Oc2ccc3nc(-c4ccccc4)c(-c4ccccc4)nc3c2)cc1	-1	46	35	-48	1	11	x	x	x
Cc1ccc2oc(=O)n(Cc3ccccc3)c2c1	-8	12	-15	-10	2	-10	x	x	x
O=C(/C=C/Sc1ccc(C(F)(F)F)cn1)c1ccccc1	15	61*	41*	21	4	22	51*	x	47*
O=C(Nc1ccc(OCC(F)(F)C(F)F)c(C(F)(F)F)c1)c1ccccc1O	25	54*	81*	-5	81*	62*	76*	-6	69*
O=C1OC(c2ccc(F)cc2)=N/C1=C\C=C/c1ccccc1	7	76*	50*	0	-3	37	40*	x	-35
O=C(Nc1ccccc1)C1=C[C@@H](c2ccc(Br)cc2)C[C@@H](OCCCCO)O1	13	55*	43*	-12	12	33	45*	x	54*
O=C(COC(=O)C12CC3CC(CC(C3)C1)C2)Nc1ccc(OC(F)F)cc1	0	59*	44*	14	6	57*	22	46*	62*
N#CCN=C(c1ccccc1)c1ccccc1	-7	-10	-9	3	x	-2	x	x	x
CCn1c(SCC(=O)NCc2ccccc2)nnc1C(CO)NC(=O)c1ccccc1 (stereo not drawn)	3	6	1	-1	5	-7	x	x	x
CC[n+]1c(/C=C2\C=C(C)CC(C)C2)sc2ccccc21 (stereo not drawn)	-2	35	30	-7	-2	22	x	x	x
NC(=S)N/N=C/c1coc2ccc(Cl)cc2c1=O	15	82*	54*	-179	1	22	16	x	80*
SMILES	NALP3 yeast inh	tim23-1 inh	tim10-1 inh	PfHsp90 set2	SKKanGAS inh	TIM10 inh	tim10-1 confirm	tim10 confirm	tim23-1 conf
O=C(O)CN(Cc1ccccc1)S(=O)(=O)c1ccc2c(c1)OCCO2	-15	0	-9	31	-3	5	x	x	x
CN1CCN(c2ccccc2NC(=O)c2ccc(-c3ccc(Br)cc3)o2)CC1	42	50	56*	13	3	20	46*	x	39
O=C(NN=C1C2CC3CC1CC(Cl)(C3)C2)c1ccccn1	-8	-5	11	x	1	4	x	x	x
CCOc1cc(/C=C2\CN(C)C/C(=C\c3ccc(O)c(OCC)c3)C2=O)ccc1O	15	52*	58*	7	20	31	47*	x	62*
COc1ccc2nc(N3C(=O)CC(Cc4cc(C)cc(C)c4)C3=O)sc2c1 (stereo not drawn)	13	26	20	-14	18	18	x	x	x
CCN1C[C@@H]2[C@@H]3C(=O)N(Cc4ccccc4)C(=O)[C@@H]3[C@](Cc3ccccc3)(C1=O)N2C(=O)c1ccc(Cl)cc1	x	x	x	-4	x	x	x	x	x
CCOC(=O)C(C(=O)OCC)C(C(=O)OCC)N1CCOCC1 (stereo not drawn)	12	57*	63*	x	-13	68*	60*	71*	59*
Cc1ccc(N=C(NO)c2nonc2N)c(C)c1	-7	9	25	9	-1	4	x	x	x
Cc1cccc(Oc2coc3cc(OC(=O)c4cncc(Br)c4)ccc3c2=O)c1	13	10	8	8	-3	18	x	x	x
CCC1=NN(C(=O)c2ccccc2Br)C(O)(c2ccc(Br)cc2)C1 (stereo not drawn)	24	43	5	-1	5	22	x	x	x
Cc1nc(SCC(=O)NCCN2C(=O)CSC2=O)nc(C)c1C	9	-12	-19	x	x	-12	x	x	x
CCOc1cc(/C=C2/COc3ccccc3C2=O)ccc1OCC(=O)N(C)C	x	x	x	1	x	x	x	x	x
COc1ccc(C2CC(=O)C=C(NNS(=O)(=O)c3ccc(C)cc3)C2)cc1 (stereo not drawn)	7	23	8	1	-2	11	x	x	x
Cc1ccc(OCCCC(=O)ON=C(N)c2ccccc2C)cc1	17	62*	60*	-38	x	41*	64*	50*	61*
CC(C)CN(CC(C)C)C(=O)c1cc(S(=O)(=O)N2CCCCC2)c[nH]1	3	15	17	18	-4	1	x	x	x

Compound activity as filed in PubChem.
